Data on 26 compounds can be found in PubChem BioAssay.

Molecules are shown by their SMILES. A number with no mark means an inactive call. This is one part of the list. Activity calls are given as the source filed them. Rule as the data show it, unless noted: active = inhibition above about 11%; inactive = the rest.

A short description of assay [1]: growth loss of phage-infected E. coli expressing H. pylori AddAB, confirmation, AddAB inhibitor project, absorbance, E. coli V3065, T4 phage, triplicate (AID 488942;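 active = mean inhibition above a set limit taken from the earlier primary screen, cut at about 13% in these data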;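 also: higher means less bacterial growth since AddAB block lets phage replicate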). Particulars: OD, at 11.9 µM, active compounds read high, T4 phage with gene 2 nonsense mutations.
A short description of assay [2]: growth loss of RecBCD+ E. coli with mutant T4 phage, counter-screen for AddAB inhibitor project, absorbance, V66 E. coli (AID 488955;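 active = mean inhibition above the mean of solvent-only control wells plus 3 SD, cut at about 4% in these data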;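 also: optical density read after an 18 h incubation at 37 °C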). Particulars: OD growth, at 11.9 µM, active compounds read high.
The nature of assay [3]: bacterial viability inhibition counter-screen, confirmation, counter-screen for AddAB inhibitor project, absorbance (AID 488956; in the data active = inhibition above about 25%). Particulars: absorbance (AddAB counterscreen), at 11.9 µM, active compounds read high.
The target of assay [4] is Photoreceptor-specific nuclear receptor (Homo sapiens) (UniProt Q9Y5X4). Description: NR2E3 agonist confirmation in cells, cell-based, luminescence, CHO-S two-hybrid (AID 624378;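 active = average inhibition above a cutoff equal to the mean inhibition of all tested compounds plus one SD, cut at about 70% in these data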;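 also: 0% = DMSO in NR2E3 cells and 100% = DMSO in cells lacking NR2E3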). The note with it: CHO-S mammalian two-hybrid NR2E3-NCOR, luciferase luminescence; at 3.98 µM; active compounds read high.
Sequence of Photoreceptor-specific nuclear receptor (Homo sapiens) (Q9Y5X4 whole entry, looked up, the tested form may be a part): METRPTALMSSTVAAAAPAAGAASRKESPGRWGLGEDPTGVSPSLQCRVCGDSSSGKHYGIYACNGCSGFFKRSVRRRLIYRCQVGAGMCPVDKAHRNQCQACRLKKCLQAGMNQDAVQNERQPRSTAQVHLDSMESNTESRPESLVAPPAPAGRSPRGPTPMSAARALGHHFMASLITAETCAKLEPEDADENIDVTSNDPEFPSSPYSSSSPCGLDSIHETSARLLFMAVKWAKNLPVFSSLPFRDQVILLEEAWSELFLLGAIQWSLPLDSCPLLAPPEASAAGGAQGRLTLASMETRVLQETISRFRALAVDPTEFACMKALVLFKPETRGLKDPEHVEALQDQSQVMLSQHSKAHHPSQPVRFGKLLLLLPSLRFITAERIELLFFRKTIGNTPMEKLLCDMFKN
Assay [5] in a line: GAL4-VP16 reporter modulators, confirmation, counter-screen for NR2E3 agonist project, cell-based, luminescence, CHO-S, high throughput (AID 624379;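 active = mean inhibition above a cutoff equal to the average over all tested compounds plus one standard deviation, cut at about 70% in these data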;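 also: luciferase from a UAS reporter driven by GAL4-VP16 transactivation; 0% = DMSO with VP16-transfected cells and 100% = DMSO with cells lacking VP16; higher means less reporter light so more repression of VP16 activity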). The note with it: CHO-S GAL4-VP16 luciferase reporter, at 3.98 µM, active compounds read high.
A short description of assay [6]: growth loss of phage-infected RecBCD+ E. coli, confirmation, RecBCD inhibitor project, absorbance, E. coli V66, T4 gene 2 phage (AID 651982;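 active = mean inhibition over triplicates exceeding the hit threshold derived in the original primary screen, cut at about 11% in these data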). The note with it: E. coli V66 + T4 2- phage, growth OD; at 11.9 µM; active compounds read high.
Assay [7] in a line: E. coli viability inhibition, counter-screen for RecBCD inhibitor project, absorbance, high throughput (AID 651983; in the data active = inhibition above about 20%;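 also: E. coli strain V66 grown with compound alone and no phage infection; 0% = bacteria with DMSO vehicle only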). The note with it: absorbance (OD) growth, at 11.9 µM, active compounds read high.
Assay [8] is described as follows: growth loss of phage-infected AddAB-carrying E. coli, confirmation, counter-screen for RecBCD inhibitor project, absorbance, E. coli V3065, T4 phage (AID 651984;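 active = mean inhibition above the solvent-only control wells' mean plus 3 SD, cut at about 22% in these data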;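 also: higher means less bacterial growth from phage killing when AddAB is blocked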). The note with it: E. coli expressing H. pylori AddAB + T4 phage, OD growth; at 11.9 µM; active compounds read high; gene 2 mutant T4, recBCD-deleted host.
For assay [9], the system named is transactivating tegument protein VP16 (Human herpesvirus 1). Nature of the assay: VP16 transactivation reporter inhibitors, counter-screen for SRC2 inhibitor project, cell-based, luminescence, single concentration (AID 652007; in the data active = inhibition above about 36%). Particulars: cell-based VP16 transactivation luciferase reporter, at 8.9 µM, active compounds read high.
Assay [10] concerns the target Nuclear receptor coactivator 2 (Homo sapiens) (UniProt Q15596). Nature of the assay: SRC2 coactivator transcriptional activity inhibitors, confirmation, cell-based, luminescence, HEK293, triplicate (AID 652008;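 active = mean inhibition above 46.5%, the solvent-only control mean plus 3 SD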;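 also: 0% = DMSO-treated cells and 100% = Gossypol at 36 µM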). The note with it: HEK293 GAL4-SRC2 luciferase reporter, at 8.9 µM, active compounds read high.
Assay [11] in a line: Gal4-VP16 luciferase reporter inhibitors, counter-screen for COUP-TFII antagonist project, cell-based, luminescence, HEK293 (AID 687007; in the data active = inhibition above about 13%). Particulars: at 8.5 µM, active compounds read high.
The target of assay [12] is COUP transcription factor 2 (Homo sapiens) (UniProt P24468). Nature of the assay: NR2F2 transcriptional activity inhibitors, confirmation, cell-based, luciferase reporter, HEK293, triplicate (AID 687008;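 active = mean inhibition over three repeats above a set limit taken from the earlier primary screen, cut at about 38% in these data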;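 also: 100% = cells given the luciferase reporter alone without the COUP-TF2 vector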). The note with it: HEK293 NGFI-A luciferase reporter, luminescence; at 8.5 µM; active compounds read high.
Sequence of COUP transcription factor 2 (Homo sapiens) (P24468 whole entry, looked up): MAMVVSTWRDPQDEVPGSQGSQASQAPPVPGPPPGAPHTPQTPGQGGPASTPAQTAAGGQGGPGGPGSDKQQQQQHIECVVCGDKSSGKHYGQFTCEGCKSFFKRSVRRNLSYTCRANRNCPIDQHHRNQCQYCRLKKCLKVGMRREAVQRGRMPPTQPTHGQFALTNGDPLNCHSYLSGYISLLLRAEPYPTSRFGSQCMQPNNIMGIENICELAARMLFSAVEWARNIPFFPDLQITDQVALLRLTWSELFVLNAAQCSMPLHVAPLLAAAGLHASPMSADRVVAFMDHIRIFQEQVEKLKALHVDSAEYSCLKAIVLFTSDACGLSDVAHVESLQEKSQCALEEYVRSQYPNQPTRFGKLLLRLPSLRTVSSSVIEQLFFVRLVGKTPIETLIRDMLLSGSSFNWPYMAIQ
The target of assay [13] is Serine protease HTRA1 (Homo sapiens) (UniProt Q92743). Description: HTRA1 protease inhibitors, retest, confirmation, biochemical, fluorescence polarization (AID 540248;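 active = mean inhibition over three repeats above a set limit taken from the earlier primary screen, cut at about 37% in these data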;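 also: 0% = HTRA1 with DMSO and 100% = wells lacking HTRA1; inhibitors block probe binding so polarization drops and inhibition rises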). The note with it: recombinant HTRA1, FP-rhodamine activity-based probe, at 5.96 µM, active compounds read high.
The target of assay [14] is (Lyso)-N-acylphosphatidylethanolamine lipase (Mus musculus) (UniProt Q8VD66). Description: ABHD4 inhibitors, retest, confirmation, biochemical, fluorescence polarization, mouse (AID 720658;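 active = mean inhibition across replicates above the hit cutoff set in the primary screen, cut at about 30% in these data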;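 also: 0% = wild-type ABHD4 with DMSO and 100% = catalytically dead S159A mutant with DMSO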). Particulars: purified mABHD4, FP-Rh probe fluorescence polarization; at 8.92 µM; active compounds read high.
Sequence of (Lyso)-N-acylphosphatidylethanolamine lipase (Mus musculus) (Q8VD66 whole entry, looked up): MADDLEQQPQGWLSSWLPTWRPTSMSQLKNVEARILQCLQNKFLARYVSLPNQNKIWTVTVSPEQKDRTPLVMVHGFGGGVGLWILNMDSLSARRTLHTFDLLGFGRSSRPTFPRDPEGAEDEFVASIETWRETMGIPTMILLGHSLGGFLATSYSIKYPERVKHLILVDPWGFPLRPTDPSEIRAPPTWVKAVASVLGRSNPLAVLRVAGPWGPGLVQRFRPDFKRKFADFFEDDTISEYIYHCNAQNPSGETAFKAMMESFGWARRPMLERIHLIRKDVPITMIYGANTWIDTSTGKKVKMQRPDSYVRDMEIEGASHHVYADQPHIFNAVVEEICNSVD
Assay [15] has as its target Toll-like receptor 9 (Homo sapiens) (UniProt Q9NR96). Nature of the assay: TLR9-MyD88 association inhibitors, retest, confirmation, cell-based, CHO, BLA complementation, fluorescence, triplicate (AID 540250;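 active = mean inhibition across three repeats above about 21% taken from the earlier screen, limit read from the data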;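 also: blue over green emission ratio reports constitutive TLR9 MyD88 association via BLA complementation; 0% = DMSO vehicle wells and 100% = clavulanate BLA inhibitor wells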). The note with it: CCF4 FRET ratio, at 4.98 µM, active compounds read high.
Assay [16] in a line: beta-lactamase reporter inhibitors in CHO cells, artefact control for TLR9-MyD88 binding inhibitor project, cell-based, fluorescence (AID 540251;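 active = mean inhibition above a 50% cutoff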;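 also: counterscreen of TLR9-MyD88 hits on CMV-driven BLA in CHO-K1 cells; 0% = DMSO alone and 100% = clavulanate blocking BLA; higher means less blue over green ratio so more BLA blockade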). Particulars: CHO-BLA cells, CCF4 FRET ratio, at 4.98 µM, active compounds read high.
Assay [17] is described as follows: CHO cell viability loss – luminescence, single concentration, cytotoxicity control for TLR9-MyD88 binding inhibitor project (AID 588336). Particulars: TLR9-MyD88 CHO cells cytotoxicity, at 4.98 µM, active compounds read high.
Assay [18] addresses Receptor-interacting serine/threonine-protein kinase 2 (Homo sapiens) (UniProt O43353). Description: NOD2-RIPK2 binding disruptors, retest, confirmation, fluorescence, CHO cells, BLA complementation, triplicate (AID 624370;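 active = mean inhibition across replicates above a set limit taken from the earlier primary screen, cut at about 21% in these data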;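 also: 0% = DMSO-only wells and the high end = clavulanate BLA-blocked wells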). The note with it: CCF4 FRET, at 4.98 µM, active compounds read high.
Assay [19] is described as follows: beta-lactamase reporter inhibitors in CHO cells, confirmation, artefact control for NOD2-RIPK2 interaction inhibitor project, cell-based, CHO-K1 CMV-bla, CCF4 FRET, fluorescence (AID 624371;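 active = mean inhibition above the low-control mean inhibition plus three low-control SD, cut at about 11% in these data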;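 also: 0% = DMSO only wells and 100% = clavulanate high control wells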). Particulars: CCF4 FRET ratio, counterscreen, at 4.98 µM, active compounds read high.
Assay [20] can be described thus: StAR promoter reporter inhibitors, counter-screen for LRH-1 inverse agonist project, cell-based, luminescence, high throughput (AID 651611; in the data active = inhibition above about 28%). The note with it: StAR promoter luciferase reporter counterscreen, at 3.6 µM, active compounds read high.
Assay [21] addresses Nuclear receptor subfamily 5 group A member 2 (Homo sapiens) (UniProt O00482). Nature of the assay: LRH-1 (NR5A2) inverse agonists, retest, confirmation, cell-based, luminescence (AID 651613; in the data active = inhibition above about 42%;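 also: HEK293T cells co-transfected with LRH-1 and StAR promoter luciferase reporter; 0% = vehicle wells and 100% = parental cells lacking receptor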). The note with it: cell-based LRH-1 luciferase reporter, inverse agonism; at 3.6 µM; active compounds read high.
Assay [22] deals with Steroidogenic factor 1 (Homo sapiens) (UniProt Q13285). Nature of the assay: SF1 (NR5A1) inverse agonists, counter-screen for LRH-1 inverse agonist project, cell-based, luminescence, high throughput (AID 651614; in the data active = inhibition above about 44%;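 also: cells cotransfected with StAR promoter reporter and SF1 expression vector; 0% = vehicle on cells with receptor and 100% = vehicle on cells lacking receptor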). The note with it: cell-based SF1 luciferase reporter, at 3.6 µM, active compounds read high.
Assay [23] in a line: VP16 transactivation reporter inhibitors, counter-screen for LRH-1 inverse agonist project, cell-based, luminescence, high throughput (AID 651615; in the data active = inhibition above about 33%). The note with it: Gal4-VP16 luciferase reporter cells, at 3.6 µM, active compounds read high.
Assay [24] is described as follows: compounds interfering with TAMRA-BSA probe, counter-screen for TCR-CD3 interaction inhibitor project, biochemical, fluorescence, TAMRA-labeled BSA (AID 652035; in the data active = inhibition above about 23%;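 also: 0% = buffer low control and 100% = reference high control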). The note with it: TAMRA-labeled BSA probe fluorescence counterscreen; at 9.4 µM; active compounds read high.
Assay [25] relates to T-cell receptor (TCR)-CD3 interaction, human. Description: TCR-CD3 interaction inhibitors, retest, confirmation, biochemical, fluorescence, TAMRA-labeled TCR probe (AID 652036; in the data active = inhibition above about 19%). Particulars: TAMRA-labeled TCR probe fluorescence binding assay; at 9.4 µM; active compounds read high.

Sequence of Toll-like receptor 9 (Homo sapiens) (Q9NR96 whole entry, looked up): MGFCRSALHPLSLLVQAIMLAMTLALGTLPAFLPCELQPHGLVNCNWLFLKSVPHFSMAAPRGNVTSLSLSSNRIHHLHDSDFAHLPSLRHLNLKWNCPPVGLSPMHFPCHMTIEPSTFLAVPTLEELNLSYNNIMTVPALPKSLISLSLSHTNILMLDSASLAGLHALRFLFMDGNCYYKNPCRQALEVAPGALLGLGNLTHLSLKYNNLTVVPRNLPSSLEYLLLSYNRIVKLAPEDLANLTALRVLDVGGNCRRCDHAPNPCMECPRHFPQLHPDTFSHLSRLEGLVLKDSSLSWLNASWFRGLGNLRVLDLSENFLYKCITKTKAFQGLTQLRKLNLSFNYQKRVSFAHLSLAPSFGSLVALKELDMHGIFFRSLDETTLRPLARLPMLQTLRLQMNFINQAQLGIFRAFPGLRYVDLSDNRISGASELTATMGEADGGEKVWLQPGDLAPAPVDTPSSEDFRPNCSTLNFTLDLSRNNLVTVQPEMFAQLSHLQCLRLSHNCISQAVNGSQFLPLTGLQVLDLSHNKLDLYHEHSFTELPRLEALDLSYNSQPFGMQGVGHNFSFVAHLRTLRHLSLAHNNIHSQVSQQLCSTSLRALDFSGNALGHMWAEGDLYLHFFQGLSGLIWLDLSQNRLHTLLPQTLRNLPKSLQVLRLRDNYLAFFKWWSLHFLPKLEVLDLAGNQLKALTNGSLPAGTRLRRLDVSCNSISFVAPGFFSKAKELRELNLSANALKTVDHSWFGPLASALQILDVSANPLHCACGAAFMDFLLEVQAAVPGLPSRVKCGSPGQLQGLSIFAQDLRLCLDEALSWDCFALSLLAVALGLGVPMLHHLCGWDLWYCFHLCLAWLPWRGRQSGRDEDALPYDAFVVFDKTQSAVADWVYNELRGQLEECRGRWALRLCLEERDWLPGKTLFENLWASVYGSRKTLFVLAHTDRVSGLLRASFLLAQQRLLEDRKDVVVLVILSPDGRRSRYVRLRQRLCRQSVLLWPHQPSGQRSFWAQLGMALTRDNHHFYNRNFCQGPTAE
Sequence of Receptor-interacting serine/threonine-protein kinase 2 (Homo sapiens) (O43353 whole entry, looked up): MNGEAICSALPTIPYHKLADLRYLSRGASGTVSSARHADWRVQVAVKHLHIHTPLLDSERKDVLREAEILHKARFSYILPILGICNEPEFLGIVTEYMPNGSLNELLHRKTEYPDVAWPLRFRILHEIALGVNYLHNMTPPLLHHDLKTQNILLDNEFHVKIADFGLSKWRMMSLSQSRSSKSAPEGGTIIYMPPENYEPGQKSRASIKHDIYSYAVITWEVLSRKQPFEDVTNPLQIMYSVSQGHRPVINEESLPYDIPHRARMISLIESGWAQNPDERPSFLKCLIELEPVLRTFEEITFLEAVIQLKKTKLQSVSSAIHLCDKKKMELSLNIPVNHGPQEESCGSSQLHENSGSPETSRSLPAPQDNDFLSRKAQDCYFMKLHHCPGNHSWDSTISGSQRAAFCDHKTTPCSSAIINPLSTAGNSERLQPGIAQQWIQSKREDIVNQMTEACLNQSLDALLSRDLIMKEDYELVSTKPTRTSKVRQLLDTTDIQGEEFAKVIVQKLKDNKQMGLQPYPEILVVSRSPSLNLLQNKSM
Sequence of Nuclear receptor subfamily 5 group A member 2 (Homo sapiens) (O00482 whole entry, looked up): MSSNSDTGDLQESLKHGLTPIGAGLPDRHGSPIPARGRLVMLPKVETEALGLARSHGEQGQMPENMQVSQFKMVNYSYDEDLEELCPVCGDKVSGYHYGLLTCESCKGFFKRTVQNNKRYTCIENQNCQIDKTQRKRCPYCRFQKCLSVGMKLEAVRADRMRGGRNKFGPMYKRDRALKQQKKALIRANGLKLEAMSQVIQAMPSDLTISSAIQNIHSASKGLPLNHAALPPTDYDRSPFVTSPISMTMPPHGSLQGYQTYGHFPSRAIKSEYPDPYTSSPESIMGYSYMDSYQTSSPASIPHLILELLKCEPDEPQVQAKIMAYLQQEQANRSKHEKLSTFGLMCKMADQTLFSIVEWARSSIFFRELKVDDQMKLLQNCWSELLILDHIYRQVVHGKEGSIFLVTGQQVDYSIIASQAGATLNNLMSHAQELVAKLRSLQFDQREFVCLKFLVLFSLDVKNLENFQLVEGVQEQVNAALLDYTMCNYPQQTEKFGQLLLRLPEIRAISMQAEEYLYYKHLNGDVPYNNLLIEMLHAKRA
Sequence of Nuclear receptor coactivator 2 (Homo sapiens) (Q15596 whole entry, looked up, the tested form may be a part): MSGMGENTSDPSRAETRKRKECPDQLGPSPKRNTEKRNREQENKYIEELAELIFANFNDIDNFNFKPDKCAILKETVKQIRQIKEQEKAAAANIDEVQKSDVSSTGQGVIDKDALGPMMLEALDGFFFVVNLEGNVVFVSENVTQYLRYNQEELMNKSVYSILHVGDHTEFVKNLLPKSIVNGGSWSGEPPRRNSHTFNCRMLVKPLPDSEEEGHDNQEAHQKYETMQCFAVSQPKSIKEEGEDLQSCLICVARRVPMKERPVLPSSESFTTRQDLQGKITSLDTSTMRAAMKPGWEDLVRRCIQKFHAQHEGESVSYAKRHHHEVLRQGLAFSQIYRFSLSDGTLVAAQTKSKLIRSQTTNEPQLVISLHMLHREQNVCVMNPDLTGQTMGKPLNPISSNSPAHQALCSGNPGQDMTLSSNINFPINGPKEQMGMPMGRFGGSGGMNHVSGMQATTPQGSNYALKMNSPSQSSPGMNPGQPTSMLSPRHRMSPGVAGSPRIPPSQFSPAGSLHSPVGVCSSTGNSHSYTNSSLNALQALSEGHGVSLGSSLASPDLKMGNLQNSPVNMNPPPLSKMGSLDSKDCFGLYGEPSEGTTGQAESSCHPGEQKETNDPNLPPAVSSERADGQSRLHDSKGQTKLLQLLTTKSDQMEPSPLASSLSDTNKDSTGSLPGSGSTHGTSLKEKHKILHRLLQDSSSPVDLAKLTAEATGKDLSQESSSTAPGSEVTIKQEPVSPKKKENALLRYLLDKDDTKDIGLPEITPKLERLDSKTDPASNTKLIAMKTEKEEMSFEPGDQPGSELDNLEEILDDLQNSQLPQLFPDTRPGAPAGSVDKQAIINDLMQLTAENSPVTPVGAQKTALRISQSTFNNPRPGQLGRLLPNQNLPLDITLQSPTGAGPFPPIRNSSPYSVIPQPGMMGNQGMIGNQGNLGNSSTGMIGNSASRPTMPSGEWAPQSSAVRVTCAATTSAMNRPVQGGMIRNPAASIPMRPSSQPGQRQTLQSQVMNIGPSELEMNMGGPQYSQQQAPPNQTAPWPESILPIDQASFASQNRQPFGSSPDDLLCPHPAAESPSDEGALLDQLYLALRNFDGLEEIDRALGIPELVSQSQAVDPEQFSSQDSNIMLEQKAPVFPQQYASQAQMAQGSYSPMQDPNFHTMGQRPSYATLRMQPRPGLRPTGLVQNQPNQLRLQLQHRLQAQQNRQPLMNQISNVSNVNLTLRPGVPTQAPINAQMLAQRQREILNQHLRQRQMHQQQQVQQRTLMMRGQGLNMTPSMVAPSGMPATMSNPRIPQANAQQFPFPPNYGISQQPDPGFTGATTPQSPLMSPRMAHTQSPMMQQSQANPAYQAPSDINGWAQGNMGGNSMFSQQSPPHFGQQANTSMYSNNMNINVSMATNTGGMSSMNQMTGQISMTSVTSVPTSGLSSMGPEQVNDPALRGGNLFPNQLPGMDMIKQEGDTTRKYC

Take `O=C(OCC(=O)c1cccs1)c1ccc([N+](=O)[O-])o1`: the inhibition in assay [1] was 73.1% (active); in assay [2], 1.72%; in assay [3], 6.32%.
As for `CCOC(=O)c1ccc(NC(=O)Cn2cnc3cc(C)c(C)cc32)cc1`, the inhibition in assay [1] is 24.2% (active); in [2], 18.4% (active); in [3] it was 21.4%; in [4], 96% (active); in [5], 87.5% (active); in assay [6], 13.5% (active). The inhibition is 14.5% in [7]; 21.8% (active) in assay [8]; 19.5% in assay [9]; 36.7% in assay [10]; 8.87% in [11]; 62.9% (active) in assay [12].
In the case of `CC(=O)c1c(C)n([O-])c2ccccc2[n+]1=O`, the inhibition in assay [1] was 100% (active); in assay [2], 26.2% (active); in assay [3], 89.7% (active); in assay [6], 16.9% (active); in assay [7], 21.4% (active); in assay [8], 87.7% (active).
`COc1cccc2sc(NNC(=O)c3nc4ccccc4s3)nc12`: the inhibition in assay [13] is 130% (active).
On to `O=C1c2ccccc2C(=O)c2c1cccc2N1CCN(Cc2ccccc2)CC1`, for which the inhibition in assay [13] is 60.1% (active).
For the compound `COc1ccc(C(=O)c2oc3ccc(Br)cc3c2NC(C)=O)cc1`, the inhibition in assay [1] was -2.85%; in [2], -1.5%; in assay [3], -3.05%.
`C/[N+]([O-])=C\c1ccc([N+](=O)[O-])o1`: the inhibition in assay [1] was 101% (active); in [2], 42.8% (active); in assay [3], 99.3% (active).
On to `COc1c(N2CCN(C(=S)Nc3ccccc3F)C(C)C2)c(F)cc2c(=O)c(C(=O)O)cn(C3CC3)c12` (configuration not stated), for which the inhibition in [1] is 102% (active); in assay [2], 100% (active); in assay [3], 101% (active); in assay [6], 102% (active); in assay [7], 103% (active); in assay [8], 101% (active).
For the compound `Brc1ccccc1C1Nc2cccc3cccc(c23)N1`, the inhibition in assay [13] is 2.05%; in assay [14] it was 42.5% (active).
In the case of `CCOc1ccc(C2=CC(c3ccccc3)n3ncnc3N2)cc1` (configuration not stated), the results for the inhibition in assay [15], in assay [16] and in [17] were -2.09%, -1.41% and -1.28%, respectively.
Consider `O=C(COC(=O)c1c2c(nc3ccccc13)/C(=C\c1cccs1)CCC2)Nc1ccccc1Cl`, for which the results for the inhibition in assay [15], in [16] and in assay [17] were 11.4%, 18.4% and -3.1%, respectively.
On to `COc1ccccc1CSc1ncc(-c2ccc([N+](=O)[O-])cc2)[nH]1`, for which the inhibition is 5.87% in assay [15]; 9.21% in [16]; 2.09% in assay [17]; 28.2% (active) in [18]; 21.9% (active) in assay [19].
For `CNC(=S)N/N=C/c1ccc(OCc2ccccc2)c(Br)c1`, in that order: 27.6% (active), 27.6%, 43.4% (active), 54.2% (active) and 52.8% (active).
As for `Oc1c(CN2CCCC2)cc(COCc2ccccc2)c2cccnc12`, the inhibition in [13] is 80% (active).
For the compound `CC1(C)CC(=O)C(C2c3ccccc3S(=O)(=O)c3ccccc32)C(=O)C1`, the inhibition was -5.15% in [15], -0.53% in [16] and 2.02% in [17].
For the compound `CC(=O)N1CCN(c2ccc(NCc3ccc(C(C)C)cc3)cc2)CC1`, the inhibition in [13] is 12.7%.
As to `COc1cccc(/C=N/Nc2ccc(S(=O)(=O)Nc3ccccc3C(=O)O)cc2[N+](=O)[O-])c1O`, the inhibition in assay [13] is 25.5%; in assay [14], 67.4% (active).
On to `Cc1cc(C)nc(SCc2ccccc2C#N)n1`, for which the inhibition is 1.99% in assay [15], 0.68% in [16] and 2.36% in [17].
With `COc1ccc(-c2cc(C(F)(F)F)nc(S(C)(=O)=O)n2)cc1OC`, the inhibition in assay [15] is 28.8% (active); in assay [16], 5.84%; in [17], 85.2% (active); in assay [18], 42.1% (active); in assay [19] it was 14.4% (active).
Turning to `COc1ccccc1/C=C/C(=O)OCC(=O)NC1CCCCCC1`, the inhibition in [15] was -4.73%; in assay [16] it was -6.03%; in [17], 0.37%.
`COc1cccc2c1C(=O)c1c(O)c3c(c(O)c1C2=O)CC(O)(C(C)=NNC(=O)c1ccc(Cl)c(Cl)c1)CC3OC1CC(N)C(O)C(C)O1` (configuration not stated): the inhibition in assay [13] was 69.6% (active); in [20] it was 72.7% (active); in [21], 75.1% (active); in assay [22], 94.8% (active); in assay [23], 65.9% (active); in assay [24], 159% (active). The results for the inhibition in [25], in assay [11] and in assay [12] were 126% (active), 41.2% (active) and 32.5%, respectively.
In the case of `O=C1C(Cl)=C(Oc2ccccc2)C(=O)c2ccccc21`, the inhibition in [15] is 79% (active); in assay [16], 17.5%; in assay [17], 96.2% (active).
With `CC(=N\NC(=O)c1cc(Br)ccc1O)/C(=N/O)C(=O)Nc1ccccc1`, the inhibition is 55.9% (active) in assay [13], -21.4% in assay [24] and 16.5% in [25].
Regarding `O=Nc1c(O)cc(O)c2ccccc12`, the inhibition in assay [13] is 10.1%; in assay [14] it was 11.7%.
As to `CCCN(CCC)C(=O)C1c2ccccc2Oc2ccccc21`, the inhibition in assay [13] is -8.94%.
For the compound `CS(=O)(=O)c1sc2nc(-c3ccccc3)cc(-c3ccccc3)c2c1N`, the inhibition in assay [15] was 31.1% (active); in assay [16], 31.6%; in assay [17] it was -0.85%.
